Experimental findings from PubChem BioAssay (NCI) are described below.

Common to all, as to assay: NCI-60 one-dose screen, 48 h (100 = growth as untreated, 0 = no growth, -100 = all killed)
The test system of one assay is HCT-15 colon. Particulars: 10 µM unless noted.
The test system of a further assay is HT29 colon. Particulars: 10 µM unless noted.
A further assay has as its system SNB-75 CNS. Particulars: 10 µM unless noted.
Another assay deals with SNB-19 CNS. The following applies: 10 µM unless noted.
For a further assay, the system named is U251 CNS. The following applies: 10 µM unless noted.
Another assay concerns PC-3 prostate. Particulars: 10 µM unless noted.
For a further assay, the system named is SK-MEL-5 melanoma. Particulars: 10 µM unless noted.
A further assay concerns UACC-62 melanoma.
A further assay deals with LOX IMVI melanoma. The following applies: 10 µM unless noted.
The next assay concerns SK-MEL-28 melanoma. The following applies: 10 µM unless noted.

“And” between values parts separate entries of the source, which are not always exact repeats. Identical values can stand only once. Compounds without any hit were thinned out: in the full panel of roughly 83,000, 20% have a hit.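 For each line, cells grew in 96-well plates with the test compound present at a single concentration for 48 hours.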 Values without a mark were called inactive. The source made the active and inactive calls. How the source made its calls: active means growth percent below 10; inactive means the rest.

Turning to `Cc1cc(O)c2cc3c(O)c(O)ccc3cc2c1`, the growth in the assay with HCT-15 colon is 113%; in the assay with HT29 colon, 125%; in the assay on SNB-75 CNS it was 127%; with SNB-19 CNS, 108%; in the assay on U251 CNS, 108%; with PC-3 prostate it was 97.1%. The growth with SK-MEL-5 melanoma was 94.8%; with UACC-62 melanoma (10 µM), 114%; with UACC-62 melanoma (100 µM), -27.7% (active) and -63.9% (active); with LOX IMVI melanoma, 112%.
As to `COc1cnc2c(c1)C(=O)c1c-2n(CCCN2CCNCC2)c(=O)c2cc(Cl)ccc12`, the growth was -89.4% (active) in the assay with HCT-15 colon; -80.4% (active) with HT29 colon; 39.7% in the assay on SNB-75 CNS; 30.4% with SNB-19 CNS; -98.4% (active) in the assay with U251 CNS; -84% (active) in the assay with PC-3 prostate. Moreover, the growth is 45.2% in the assay on SK-MEL-5 melanoma, -45% (active) with UACC-62 melanoma (10 µM unless noted), -84.6% (active) in the assay with LOX IMVI melanoma and -88.2% (active) in the assay on SK-MEL-28 melanoma.
As to `COC(=O)c1ccc2c(c1)nc(-c1cc3ccccc3[nH]c1=O)n2-c1cc(C(C)(C)C)[nH]n1`, the growth in the assay on HCT-15 colon was 78.2%; with HT29 colon, 7.39% (active); with SNB-75 CNS, 101%; with SNB-19 CNS it was 35%; with U251 CNS, 39.7%; with PC-3 prostate it was 53%. Moreover, the growth in the assay with SK-MEL-5 melanoma was 74.9%; with UACC-62 melanoma (10 µM unless noted), 51.2%; with LOX IMVI melanoma it was 11.2%; with SK-MEL-28 melanoma it was 84.1%.
For the compound `COc1cc(NCC(O)CN(CC(C)C)CC(C)C)c2ncccc2c1` (stereo not given), the growth in the assay on HCT-15 colon was 80.1%; in the assay on HT29 colon, 77.9%; in the assay on SNB-75 CNS, 82.8%; in the assay with SNB-19 CNS, 90.1%; in the assay with U251 CNS it was 80.7%; with PC-3 prostate, 58.6%. For the same compound, the growth with SK-MEL-5 melanoma is 86.1%; with UACC-62 melanoma (10 µM unless noted), 76.9%; with LOX IMVI melanoma, 83.6%; in the assay with SK-MEL-28 melanoma it was 75.3%.
For the compound `O=C(c1ccccc1)c1cccc(C(Br)Br)c1`, the growth in the assay on HCT-15 colon is 73.4%; in the assay on HT29 colon, 63.5%; with SNB-75 CNS it was 73.9%; in the assay with SNB-19 CNS it was 83.6%; with U251 CNS, 88.9%; in the assay with PC-3 prostate it was 91.8%. The growth in the assay on SK-MEL-5 melanoma is 74%; in the assay on UACC-62 melanoma (10 µM unless noted), 81.1%; in the assay on LOX IMVI melanoma it was 80.6%; in the assay with SK-MEL-28 melanoma it was 93.2%.
Take `O=[N+]([O-])c1ccc(N/N=C/c2ccccc2O)nc1`: the growth in the assay on HCT-15 colon was 29.9%; in the assay with HT29 colon it was 47%; in the assay with SNB-75 CNS it was 52.9%; in the assay with SNB-19 CNS, 56.2%; in the assay on U251 CNS, 28.5%; with PC-3 prostate, 45.8%. Moreover, the growth in the assay with SK-MEL-5 melanoma is 20%; in the assay with UACC-62 melanoma (10 µM unless noted), 42.7%; in the assay with LOX IMVI melanoma, 26.4%; in the assay with SK-MEL-28 melanoma it was 62%.
As to `O=C(N/N=C/c1ccc([N+](=O)[O-])o1)c1ccc(O)cc1`, the growth in the assay on HCT-15 colon is 42.9%; in the assay with HT29 colon, 17.1%; in the assay on SNB-75 CNS, 84.7%; in the assay with SNB-19 CNS, 54%; in the assay with U251 CNS, 34%; in the assay on PC-3 prostate, 87.4%. For the same compound, the growth was 2.57% (active) with SK-MEL-5 melanoma, 47.5% in the assay on UACC-62 melanoma (10 µM unless noted), 12.9% in the assay on LOX IMVI melanoma and 77.7% in the assay with SK-MEL-28 melanoma.
`CC(SC(C)C(=O)N/N=C/c1cccc(Cl)c1)C(=O)N/N=C\c1cccc(Cl)c1` (stereo not given): the growth is 86.5% in the assay with HCT-15 colon; 79% with HT29 colon; 83.7% in the assay with SNB-75 CNS; 89.5% in the assay with SNB-19 CNS; 48.2% with U251 CNS; 53.5% in the assay with PC-3 prostate. Besides, the growth with SK-MEL-5 melanoma is 98.2%; with UACC-62 melanoma (10 µM unless noted), 92.1%; in the assay on LOX IMVI melanoma, 7.06% (active); with SK-MEL-28 melanoma it was 117%.
With `CCCCCCCC/C=C\CCCCCCCC(=O)OCCCCCC`, the growth with HCT-15 colon is 101%; in the assay with HT29 colon, 109%; with SNB-75 CNS it was 117%; with SNB-19 CNS, 112%; in the assay with U251 CNS, 97.1%; with PC-3 prostate, 91.5%. For the same compound, the growth in the assay on SK-MEL-5 melanoma is 108%; with UACC-62 melanoma (10 µM unless noted), 110%; in the assay on LOX IMVI melanoma it was 98.8%; with SK-MEL-28 melanoma it was 122%.
`CC(C)(C)c1cc(C[P+](c2ccccc2)(c2ccccc2)c2ccccc2)cc(C(C)(C)C)c1O`: the growth was 23.2% in the assay with HCT-15 colon; -13.1% (active) in the assay on HT29 colon; 2.05% (active) in the assay with SNB-75 CNS; 24.5% in the assay with SNB-19 CNS; 5.39% (active) in the assay on U251 CNS; -10.5% (active) with PC-3 prostate. Moreover, the growth with SK-MEL-5 melanoma was -96.9% (active); in the assay with UACC-62 melanoma (10 µM unless noted), -3.2% (active); in the assay on LOX IMVI melanoma, 5.93% (active); in the assay on SK-MEL-28 melanoma, 38.4%.
On to `CN(C)c1nc(-c2ccco2)n2nc(-c3ccc(Cl)cc3)cc2n1`, for which the growth is 92.7% in the assay with HCT-15 colon; 58.6% in the assay with HT29 colon; 20.9% with SNB-75 CNS; 77.9% with SNB-19 CNS; 59.5% in the assay with U251 CNS; 64.7% in the assay on PC-3 prostate. In addition, the growth was 81.2% in the assay with SK-MEL-5 melanoma, 87% in the assay with UACC-62 melanoma (10 µM unless noted), 50.5% in the assay with LOX IMVI melanoma and 94.8% in the assay on SK-MEL-28 melanoma.
`COc1ccccc1CNCCCN1C(=O)c2ccc3c4c(ccc(c24)C1=O)C(=O)N(CCCNCCCN)C3=O`: the growth with HCT-15 colon was 8.83% (active); in the assay with HT29 colon it was -31.5% (active); in the assay with SNB-75 CNS it was 46%; in the assay on SNB-19 CNS it was 11.9%; in the assay on U251 CNS, -72.5% (active); in the assay with PC-3 prostate, 18.7%. In addition, the growth is -97.8% (active) with SK-MEL-5 melanoma, -50% (active) with UACC-62 melanoma (10 µM unless noted), -7.09% (active) with LOX IMVI melanoma and 22.7% in the assay on SK-MEL-28 melanoma.
Turning to `COc1ccccc1-[n+]1cc(-c2ccc(-c3ccccc3)cc2)n2c1CCCCC2`, the growth with HCT-15 colon is 66%; in the assay with HT29 colon, 1.07% (active); with SNB-75 CNS, 16%; in the assay with SNB-19 CNS, 11.7%; with U251 CNS, 10.6%; in the assay with PC-3 prostate it was 1.3% (active). Moreover, the growth is -78.8% (active) with SK-MEL-5 melanoma, 2.5% (active) with UACC-62 melanoma (10 µM unless noted), 11.3% with LOX IMVI melanoma and 27.8% in the assay on SK-MEL-28 melanoma.
For the compound `COc1cc(C2C(C#N)=C(N)Oc3cc4c(cc32)OCO4)cc2c1OCO2` (stereo not given), the growth in the assay with HCT-15 colon was 21.5%; with HT29 colon, 9.21% (active); with SNB-75 CNS, -9.64% (active); with SNB-19 CNS it was 45.7%; in the assay with U251 CNS, 28.4%; with PC-3 prostate it was 27.9%. For the same compound, the growth with SK-MEL-5 melanoma was 19.8%; in the assay on UACC-62 melanoma (10 µM unless noted) it was 30.7%; in the assay with LOX IMVI melanoma, 38.3%; with SK-MEL-28 melanoma, 41.7%.
